Experiment [1] addresses Bile acid receptor (Homo sapiens) (UniProt Q96RI1). The experiment in a line: qHTS assay for small molecule antagonists of farnesoid X receptor signaling (AID 588526). Further: on the % scale 0 is the no-effect control and ±100 the full control effect. The method, boiled down:
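Antagonist mode: titrated compounds tested against chenodeoxycholic acid stimulation (normalized to 50 uM CDCA and DMSO) in GeneBLAzer HEK293T cells for 16 h. Beta-lactamase read by CCF4 fluorescence; IC50 from Hill fits.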
For orientation: Quantitative high-throughput screening tests each substance at several concentrations.

In experiment [2] the target is Glucocorticoid receptor (Homo sapiens) (UniProt P04150). The experiment in a line: qHTS assay for small molecule agonists of glucocorticoid receptor signaling (AID 588532; active means well fitted curve in the direction sought with a large enough effect in the signal ratio, with a control signal flat; the % refers to the signal ratio;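 further: 100% = dexamethasone at 0.1 µM and 0% = DMSO only wells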). The following applies: HeLa MMTV-bla, beta-lactamase ratio, agonist, 18 h; stronger effect = higher value; percent of dexamethasone control, DMSO zero. In short, it runs like this:
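HeLa GRE-bla reporter cells; 18 h compound exposure at 37 C; 2 h CCF4 loading at room temperature; fluorescence at 460 and 530 nm; EC50 by Hill equation.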

Experiment [3] has the same target. The experiment in a line: qHTS assay for small molecule antagonists of glucocorticoid receptor signaling (AID 588533; active means well fitted inhibition curve with a large enough effect in the signal ratio, with a control signal flat, not every such curve was filed as active; the % refers to the signal ratio; further: on the % scale 0 is the no-effect control and ±100 the full control effect). The method, boiled down: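 Antagonist-mode qHTS: compound titrations added to GRE-bla HeLa cells, then dexamethasone 2 nM final; 18 h, 37 C. CCF4 FRET fluorescence normalized to dexamethasone and DMSO; IC50 from Hill fit.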
Experiment [4] in a line: qHTS assay for small molecule antagonists of peroxisome proliferator-activated receptor delta signaling (AID 588535; active means well fitted inhibition curve with a large enough effect in the signal ratio, with a control signal flat, not every such curve was filed as active; the % refers to the signal ratio;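 on max response: cells co-treated with a PPAR-delta agonist as stimulator during compound exposure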). The following applies: HEK293T PPARd-UAS-bla, beta-lactamase FRET ratio, 18 h; 460 nm channel. The method, boiled down:
(§1)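 Cells were seeded at 4000 per well in assay medium containing 2% charcoal/dextran FBS and held 5 hrs at 37 C. Compounds were then added for 18 hrs. CCF4 substrate was applied for 2 hrs at room temperature before fluorescence reading.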

The target of experiment [5] is Peroxisome proliferator-activated receptor delta (Homo sapiens) (UniProt Q03181). The experiment is described as above. The method, boiled down:
as §1

The target of experiment [6] is Peroxisome proliferator-activated receptor gamma (Homo sapiens) (UniProt P37231). The experiment is described as follows: qHTS assay for small molecule agonists of peroxisome proliferator-activated receptor gamma signaling (AID 588536; active means well fitted curve in the direction sought with a large enough effect in the signal ratio, with a control signal flat, not every such curve was filed as active; the % refers to the signal ratio;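 further: 0% = DMSO basal wells and 100% = rosiglitazone at 2 µM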). In short, it runs like this: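 Test agents, titrated, stimulated HEK293 UAS-bla cells overnight (16 h, 37 C). Substrate CCF4 was then added for two hours at room temperature before fluorescence reading.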
Chain of Peroxisome proliferator-activated receptor gamma (Homo sapiens) (P37231 whole entry, looked up): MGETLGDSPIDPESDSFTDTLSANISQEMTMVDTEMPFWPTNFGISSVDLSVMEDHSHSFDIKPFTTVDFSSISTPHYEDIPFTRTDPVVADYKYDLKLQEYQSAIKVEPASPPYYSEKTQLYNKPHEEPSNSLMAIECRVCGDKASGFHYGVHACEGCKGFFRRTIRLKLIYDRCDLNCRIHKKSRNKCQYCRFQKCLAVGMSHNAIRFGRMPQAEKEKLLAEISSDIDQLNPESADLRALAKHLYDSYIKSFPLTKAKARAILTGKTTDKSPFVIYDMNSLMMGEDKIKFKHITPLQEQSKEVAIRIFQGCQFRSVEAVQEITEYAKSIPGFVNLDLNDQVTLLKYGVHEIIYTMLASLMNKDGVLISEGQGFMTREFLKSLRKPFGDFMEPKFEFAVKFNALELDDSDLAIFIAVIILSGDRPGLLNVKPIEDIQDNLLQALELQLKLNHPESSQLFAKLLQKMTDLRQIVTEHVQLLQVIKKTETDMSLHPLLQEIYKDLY

The target in experiment [7] is Vitamin D3 receptor (Homo sapiens) (UniProt P11473). The experiment in a line: qHTS assay for small molecule antagonists of vitamin D receptor signaling (AID 588541).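 Further: receptor activated by calcitriol during compound treatment; series mostly up to about 77 µM; on the % scale 0 is the no-effect control and ±100 the full control effect.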 The method, boiled down:
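VDR-UAS-bla HEK293T cells in 2% charcoal-stripped FBS were stimulated with 1-alpha,25-dihydroxyvitamin D3 (3 nM final) plus compound for 16 h at 37 C. The beta-lactamase CCF4 readout was normalized to 50 nM agonist and DMSO, and Hill fits gave IC50.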

Experiment [8] shares this target. The experiment is described as follows: qHTS assay for small molecule agonists of vitamin D receptor signaling (AID 588543).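 Further: 0% = DMSO basal and 100% = reference agonist control.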 In short, it runs like this: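 GeneBLAzer VDR-UAS-bla HEK293T cells in 2% charcoal-stripped FBS medium were dosed with compound titrations for 16 h at 37 °C; CCF4 β-lactamase readout (405 nm ex, 460/530 nm em). EC50 and efficacy from Hill fits, normalized to 50 nM calcitriol (100%) and DMSO (0%).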

The nature of experiment [9]: qHTS assay for small molecule agonists of retinoid X receptor alpha signaling (AID 588544).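 On activation: 0% = DMSO basal wells and 100% = reference agonist.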 The note with it: HEK293T RXRa-UAS-bla, beta-lactamase reporter, 18 h; 530 nm emission.
Experiment [10] deals with Retinoic acid receptor RXR-alpha (Homo sapiens) (UniProt P19793). Described as above.
Chain of Retinoic acid receptor RXR-alpha (Homo sapiens) (P19793 whole entry, looked up): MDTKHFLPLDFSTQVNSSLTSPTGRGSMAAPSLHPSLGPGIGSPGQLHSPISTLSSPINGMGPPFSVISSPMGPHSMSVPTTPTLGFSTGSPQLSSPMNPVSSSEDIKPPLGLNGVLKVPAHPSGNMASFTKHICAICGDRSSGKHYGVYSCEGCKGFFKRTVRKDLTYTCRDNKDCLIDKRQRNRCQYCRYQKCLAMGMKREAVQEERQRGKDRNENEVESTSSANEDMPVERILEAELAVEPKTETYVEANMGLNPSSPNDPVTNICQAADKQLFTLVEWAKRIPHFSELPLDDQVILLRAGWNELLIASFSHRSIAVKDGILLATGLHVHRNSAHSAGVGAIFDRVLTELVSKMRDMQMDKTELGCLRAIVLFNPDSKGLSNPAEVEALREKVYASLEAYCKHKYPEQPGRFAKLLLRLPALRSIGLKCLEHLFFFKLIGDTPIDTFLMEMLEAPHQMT
Experiment [11] addresses Thyroid hormone receptor beta (Homo sapiens) (UniProt P10828). The experiment is described as follows: qHTS assay for small molecule agonists of thyroid hormone receptor beta signaling (AID 588545). The method, boiled down:
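In this cell-based screen, titrated compounds act on HEK 293 cells held in medium with 2% charcoal/dextran FBS, NEAA and pyruvate for 18 hrs at 37 C. Responses are expressed relative to T3 (10 nM) as 100% and basal DMSO as 0%.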

A short description of experiment [12]: qHTS assay for small molecule antagonists of retinoid X receptor alpha signaling (AID 588546; active means well fitted inhibition curve with a large enough effect in the signal ratio, with a control signal flat, not every such curve was filed as active; the % refers to the signal ratio;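 further: cells stimulated with 9-cis-retinoic acid as agonist; on the % scale 0 is the no-effect control and ±100 the full control effect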). The note with it: HEK293T RXRa-UAS-bla, beta-lactamase ratio, antagonist mode; measured here: W530 green channel, cytotoxicity proxy. In short, it runs like this:
(§2)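 Beta-lactamase reporter inhibition, read as CCF4 fluorescence ratio (ex 405, em 460/530 nm) after 2 h at RT. HEK293T UAS-bla cells, 2500/well, were stimulated with 9-cis-RA at 500 or 100 nM final alongside test compound for 18 h at 37 C.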

Experiment [13] deals with Retinoic acid receptor RXR-alpha (Homo sapiens) (UniProt P19793). Described as above. The note with it: HEK293T RXRa-UAS-bla, beta-lactamase ratio, antagonist mode. In short, it runs like this: as §2
Experiment [14] addresses Thyroid hormone receptor beta (Homo sapiens) (UniProt P10828). The experiment in a line: qHTS assay for small molecule antagonists of thyroid hormone receptor beta signaling (AID 588547; active means well fitted inhibition curve with a large enough effect in the signal ratio, with a control signal flat, not every such curve was filed as active; the % refers to the signal ratio). The following applies: TR-UAS-bla HEK293, beta-lactamase ratio, antagonist mode, 18 h. The method, boiled down:
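TR-UAS-bla GripTite HEK293 cells in 2% charcoal/dextran FBS medium; compounds 0.59 nM to 92 uM with T3 at 0.4nM final, 18 h at 37 C. Beta-lactamase read by CCF4 fluorescence (460/530 nm); Hill fits gave IC50 and efficacy.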

For experiment [15], the target named is Voltage-gated inwardly rectifying potassium channel KCNH2 (Homo sapiens) (UniProt Q12809). The experiment is described as follows: qHTS Assay for Small Molecule Inhibitors of the Human hERG Channel Activity (AID 588834; active means well fitted inhibition curve with a large enough effect;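 further: top concentration of the series differs between compounds; on the % scale 0 is the no-effect control and ±100 the full control effect; lower thallium flux fluorescence means stronger hERG block; nearly all actives have a fitted effect of over 50% in size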). In short, it runs like this:
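U2OS cells transduced with hERG via BacMam (MOI ~100), plated 2000/well, loaded with FluxOR thallium dye, compound ~10 min, then stimulation buffer; fluorescence decrease read kinetically; AC50 from Hill fits.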

The nature of experiment [16]: qHTS assay for small molecule activators of the p53 signaling pathway (AID 651743; active means well fitted activation curve with a large enough effect in the signal ratio, not every such curve was filed as active; the % refers to the signal ratio; further: series mostly up to about 92 µM; % of control where 0% means no effect). The note with it: HCT-116 p53RE-bla, beta-lactamase FRET ratio, 16 h; stronger effect = higher value. In short, it runs like this:
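HCT-116 p53RE-bla, 4,000 cells/well; 5 h settle; cpd/DMSO 16 h, 37 C; LiveBLAzer B/G 2 h RT; fluorescence intensity.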

Experiment [17] addresses Peroxisome proliferator-activated receptor gamma (Homo sapiens) (UniProt P37231). The experiment in a line: qHTS assay for small molecule antagonists of peroxisome proliferator-activated receptor gamma signaling (AID 588537; active means well fitted inhibition curve with a large enough effect in the signal ratio, with a control signal flat, not every such curve was filed as active; the % refers to the signal ratio;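 further: reporter cells co-stimulated with 50 nM rosiglitazone agonist during compound treatment; % of control where 0% means no effect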). The method, boiled down:
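Step one: plate 3000 HEK293 UAS-bla cells per well in medium with 1% stripped serum and hold 6-6.5 h at 37 C. Step two: add compound and 50 nM agonist for 16 h. Step three: CCF4 loading, fluorescence read.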

Experiment [18] can be described thus: qHTS assay for small molecule agonists of the antioxidant response element (ARE) signaling pathway (AID 651741; active means well fitted activation curve with a large enough effect in the signal ratio; the % refers to the signal ratio; further: % of control where 0% means no effect). The method, boiled down:
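HepG2 ARE-bla cells plated at 2,000 cells/well and incubated 5 h at 37 C/5% CO2 received 23 nL compound in DMSO. After 16 h at 37 C, LiveBLAzer B/G FRET substrate was applied for 2 h at room temperature and fluorescence read.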

The nature of experiment [19]: qHTS assay for small molecule activators of the nuclear factor-kappa B (NF-kB) signaling pathway (AID 651749; active means well fitted activation curve with a large enough effect in the signal ratio; the % refers to the signal ratio; further: series mostly up to about 77 µM; % of control where 0% means no effect). The note with it: NF-kB-bla ME-180 cells, beta-lactamase FRET ratio, 16 h; stronger effect = higher value. In short, it runs like this:
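Incubation lasted 16 hr at 37C in 5% CO2 after 23 nL compound addition to ME-180 NF-kB-bla cells. Activation appears as beta-lactamase-mediated FRET loss.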

Where “and” joins values, the source holds several entries; their conditions need not be identical. Identical values can stand only once. Inconclusive results are not listed. Calls of active or inactive are those of the source. Unless noted, the call rests on the fitted dose curve.

Chain of Voltage-gated inwardly rectifying potassium channel KCNH2 (Homo sapiens) (Q12809 whole entry, looked up): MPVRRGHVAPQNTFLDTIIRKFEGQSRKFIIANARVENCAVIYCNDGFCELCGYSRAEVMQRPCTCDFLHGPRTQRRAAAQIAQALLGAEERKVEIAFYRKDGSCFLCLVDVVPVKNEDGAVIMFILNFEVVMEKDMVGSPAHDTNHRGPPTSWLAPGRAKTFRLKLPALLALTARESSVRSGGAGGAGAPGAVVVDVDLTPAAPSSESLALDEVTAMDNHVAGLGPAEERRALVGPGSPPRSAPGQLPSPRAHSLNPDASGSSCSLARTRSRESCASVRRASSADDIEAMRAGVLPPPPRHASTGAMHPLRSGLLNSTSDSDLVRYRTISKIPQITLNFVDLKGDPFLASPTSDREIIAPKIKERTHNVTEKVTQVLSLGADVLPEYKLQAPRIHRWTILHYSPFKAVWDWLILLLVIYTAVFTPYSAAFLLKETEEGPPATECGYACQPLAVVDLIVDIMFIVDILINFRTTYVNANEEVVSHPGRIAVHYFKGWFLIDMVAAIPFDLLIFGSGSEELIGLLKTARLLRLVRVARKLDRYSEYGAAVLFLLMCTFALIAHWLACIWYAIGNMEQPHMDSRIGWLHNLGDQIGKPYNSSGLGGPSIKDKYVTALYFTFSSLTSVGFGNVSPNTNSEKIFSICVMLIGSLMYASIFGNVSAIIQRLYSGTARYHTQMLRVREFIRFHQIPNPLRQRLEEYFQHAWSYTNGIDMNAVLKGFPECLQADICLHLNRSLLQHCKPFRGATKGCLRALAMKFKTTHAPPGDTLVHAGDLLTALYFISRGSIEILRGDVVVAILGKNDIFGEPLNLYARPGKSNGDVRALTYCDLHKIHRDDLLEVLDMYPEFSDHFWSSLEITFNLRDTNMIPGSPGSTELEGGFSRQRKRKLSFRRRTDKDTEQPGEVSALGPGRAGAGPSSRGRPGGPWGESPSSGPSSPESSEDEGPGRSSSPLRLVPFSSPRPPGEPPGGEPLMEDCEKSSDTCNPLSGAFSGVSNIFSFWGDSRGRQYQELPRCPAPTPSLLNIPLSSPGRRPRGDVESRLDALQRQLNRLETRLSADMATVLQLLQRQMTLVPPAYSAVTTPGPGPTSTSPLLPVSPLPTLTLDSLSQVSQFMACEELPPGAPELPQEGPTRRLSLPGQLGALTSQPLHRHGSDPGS
Chain of Bile acid receptor (Homo sapiens) (Q96RI1 whole entry, looked up): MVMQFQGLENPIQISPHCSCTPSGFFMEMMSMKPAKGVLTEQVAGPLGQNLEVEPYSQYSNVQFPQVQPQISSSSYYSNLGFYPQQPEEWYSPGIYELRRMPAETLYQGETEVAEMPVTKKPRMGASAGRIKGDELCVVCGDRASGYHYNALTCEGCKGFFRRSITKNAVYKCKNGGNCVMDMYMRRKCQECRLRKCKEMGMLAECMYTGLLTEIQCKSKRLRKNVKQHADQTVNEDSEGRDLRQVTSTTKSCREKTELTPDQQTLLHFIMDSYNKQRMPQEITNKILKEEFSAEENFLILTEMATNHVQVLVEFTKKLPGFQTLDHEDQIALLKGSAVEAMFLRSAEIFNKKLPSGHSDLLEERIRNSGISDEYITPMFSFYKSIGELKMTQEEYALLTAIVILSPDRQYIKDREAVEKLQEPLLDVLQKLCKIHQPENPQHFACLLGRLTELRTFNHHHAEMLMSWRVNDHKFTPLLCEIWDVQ
Chain of Vitamin D3 receptor (Homo sapiens) (P11473 whole entry, looked up): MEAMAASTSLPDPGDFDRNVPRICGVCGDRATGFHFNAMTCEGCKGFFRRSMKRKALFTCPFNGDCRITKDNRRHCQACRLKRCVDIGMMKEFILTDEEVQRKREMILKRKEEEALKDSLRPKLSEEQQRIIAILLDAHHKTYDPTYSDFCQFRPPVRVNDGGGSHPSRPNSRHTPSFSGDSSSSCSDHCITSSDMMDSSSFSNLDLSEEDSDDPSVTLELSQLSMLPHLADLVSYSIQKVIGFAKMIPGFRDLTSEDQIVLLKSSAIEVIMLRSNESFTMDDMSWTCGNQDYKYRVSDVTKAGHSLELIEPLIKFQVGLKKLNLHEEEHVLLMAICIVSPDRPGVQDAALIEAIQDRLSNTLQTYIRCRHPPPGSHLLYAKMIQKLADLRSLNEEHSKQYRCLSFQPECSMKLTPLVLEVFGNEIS
Chain of Glucocorticoid receptor (Homo sapiens) (P04150 whole entry, looked up): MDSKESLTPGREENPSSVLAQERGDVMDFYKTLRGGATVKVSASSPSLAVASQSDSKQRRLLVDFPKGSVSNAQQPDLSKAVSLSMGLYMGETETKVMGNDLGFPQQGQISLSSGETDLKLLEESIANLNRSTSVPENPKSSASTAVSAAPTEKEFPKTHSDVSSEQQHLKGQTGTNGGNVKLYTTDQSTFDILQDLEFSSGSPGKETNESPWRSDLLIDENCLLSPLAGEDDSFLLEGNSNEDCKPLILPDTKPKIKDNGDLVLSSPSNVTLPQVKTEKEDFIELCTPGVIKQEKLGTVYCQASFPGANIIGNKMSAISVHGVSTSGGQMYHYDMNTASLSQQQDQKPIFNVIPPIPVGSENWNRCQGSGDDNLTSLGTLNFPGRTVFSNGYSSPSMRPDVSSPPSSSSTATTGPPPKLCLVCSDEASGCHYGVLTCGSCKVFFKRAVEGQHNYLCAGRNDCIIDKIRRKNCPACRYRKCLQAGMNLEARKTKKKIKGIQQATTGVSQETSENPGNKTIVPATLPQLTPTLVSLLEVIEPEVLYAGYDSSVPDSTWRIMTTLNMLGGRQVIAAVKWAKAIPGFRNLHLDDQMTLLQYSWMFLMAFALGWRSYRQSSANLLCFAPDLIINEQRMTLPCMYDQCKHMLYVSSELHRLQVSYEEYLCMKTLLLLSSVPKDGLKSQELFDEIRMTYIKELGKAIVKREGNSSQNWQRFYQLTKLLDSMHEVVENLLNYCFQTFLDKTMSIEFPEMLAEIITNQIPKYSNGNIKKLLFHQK
Chain of Thyroid hormone receptor beta (Homo sapiens) (P10828 whole entry, looked up): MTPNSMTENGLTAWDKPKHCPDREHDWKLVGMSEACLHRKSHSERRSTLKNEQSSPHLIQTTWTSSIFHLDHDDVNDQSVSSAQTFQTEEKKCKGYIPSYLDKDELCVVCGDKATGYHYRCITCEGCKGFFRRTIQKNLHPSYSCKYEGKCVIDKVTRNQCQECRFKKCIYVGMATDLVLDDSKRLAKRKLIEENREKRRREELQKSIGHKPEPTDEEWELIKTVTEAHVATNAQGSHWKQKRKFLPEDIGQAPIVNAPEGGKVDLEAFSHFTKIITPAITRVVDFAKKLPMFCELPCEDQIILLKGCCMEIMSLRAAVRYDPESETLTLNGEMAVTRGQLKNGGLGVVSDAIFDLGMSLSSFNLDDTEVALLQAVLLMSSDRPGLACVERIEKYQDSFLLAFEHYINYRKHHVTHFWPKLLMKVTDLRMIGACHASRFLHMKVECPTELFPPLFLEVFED
Chain of Peroxisome proliferator-activated receptor delta (Homo sapiens) (Q03181 whole entry, looked up): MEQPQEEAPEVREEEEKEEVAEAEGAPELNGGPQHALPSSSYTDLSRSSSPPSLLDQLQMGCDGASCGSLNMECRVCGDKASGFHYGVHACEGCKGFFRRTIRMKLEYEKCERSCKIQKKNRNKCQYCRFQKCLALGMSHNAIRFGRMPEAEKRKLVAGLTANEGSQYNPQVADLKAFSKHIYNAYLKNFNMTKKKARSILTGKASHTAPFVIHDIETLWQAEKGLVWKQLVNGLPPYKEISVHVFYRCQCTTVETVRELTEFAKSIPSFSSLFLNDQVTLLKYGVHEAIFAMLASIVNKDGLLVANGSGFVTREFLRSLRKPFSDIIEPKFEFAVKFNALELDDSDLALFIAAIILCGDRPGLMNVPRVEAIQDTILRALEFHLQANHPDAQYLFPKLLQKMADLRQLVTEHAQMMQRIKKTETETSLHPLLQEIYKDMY

Regarding `O=Cc1cccc(Br)c1`, the molecule was called inactive in experiment [1], in experiment [3], in experiment [6], in [7], in [8] and in [10]. The result in experiment [11] was inactive. The activation in experiment [2] was -2.28% (inactive); in [16], -0.251% (inactive). In addition, the max response in experiment [4] was 21.9%; in experiment [9] it was 0.636%; in [12], 0.346%; in [13], 4.36% (inactive). The Potency entry in experiment [5] and in [15] was “inactive” throughout. For the same molecule, the activity change % (negative = inhibition) in experiment [14] was -16.4% (inactive).
Turning to `Clc1ccc(Cl)c(Cl)c1Cl`, the molecule was called inactive in experiment [1], in experiment [3], in experiment [6], in [17], in experiment [7] and in experiment [8]. Further, the result in experiment [10] and in experiment [11] was inactive. The activation is 16% (inactive) and -12% (inactive) in experiment [2]; -4.49% (inactive) and 4.59% (inactive) in experiment [16]; 0.56% (inactive) and -0.536% (inactive) in [19]. The max response in experiment [4] was 9.65% and -40.7%; in [9], -17% and 0.458%; in experiment [12] it was 6.74% and -2.64%. Also, the Potency result in experiment [5], in experiment [15] and in [18] was “inactive” throughout. For the same molecule, the activity change % (negative = inhibition) in [14] is 26.9% (inactive).
In the case of `Cc1c(C(=O)O)cccc1[N+](=O)[O-]`, the outcome in experiment [1], in experiment [3], in experiment [6], in experiment [17], in [7] and in experiment [8] was inactive. In addition, the call in [10] was inactive. Also, the activation in experiment [2] is -3.11% (inactive); in experiment [16] it was 1.1% (inactive); in experiment [19], 0.0023% (inactive). In addition, the max response in [4] is -26.4%; in experiment [9] it was -9.97%; in experiment [12], -4.5%; in experiment [13] it was -1.44% (inactive). Also, in experiment [5], the Potency entry was “inactive”. The activity change % (negative = inhibition) in experiment [14] was 12.8% (inactive).
As to `Cc1ccc(C)o1`, the molecule was called inactive in experiment [1], in [3], in experiment [6], in experiment [7], in experiment [8] and in experiment [10]. Besides, the results for the activation in [2] and in [16] were -6.27% (inactive) and -6.1% (inactive), respectively. Moreover, the max response in experiment [4] was -8.16%; in [9] it was 16.3%; in [12] it was 5.87%; in [13] it was -4.44% (inactive). In addition, the Potency entry in [5], in experiment [15] and in [18] was “inactive” throughout. Further, the activity change % (negative = inhibition) in experiment [14] was -3.98% (inactive).
Regarding `CCCCCCCCCCCCOCC1CO1` (stereo not given), the molecule was called inactive in experiment [1], in experiment [3], in [6], in experiment [8], in experiment [10] and in experiment [11]. The activation in [2] was 7.49% (inactive); in [19], -0.615% (inactive). Further, the max response in [4] was 36.4%; in experiment [9], 6.34%. Moreover, the Potency result in experiment [5] and in experiment [15] was “inactive” throughout. Besides, the activity change % (negative = inhibition) in [14] was -4.18% (inactive).
As to `Cc1ccc(S(=O)(=O)NC2CCCCC2)cc1`, the outcome in experiment [1], in [3], in experiment [6], in experiment [10] and in experiment [11] was inactive. In addition, the activation in experiment [2] is -3.36% (inactive); in experiment [16], -2.24% (inactive); in experiment [19], -0.807% (inactive). Moreover, the max response is 42.4% in [4], -12.2% in experiment [9], -7.45% in experiment [12] and 11.2% (inactive) in experiment [13]. The Potency entry in experiment [5], in experiment [15] and in experiment [18] was “inactive” throughout. The activity change % (negative = inhibition) in experiment [14] was -0.348% (inactive).
`C=CC(=O)OCCCC`: the molecule was classed as inactive in experiment [1], in [3], in [7], in experiment [8], in [10] and in experiment [11]. In addition, the activation in experiment [2] was 6.23% (inactive); in [16] it was -0.944% (inactive). For the same molecule, the max response was -13.6% in [4], -9.05% in experiment [9] and 3.81% in [12]. Also, the Potency entry in [5], in experiment [15] and in experiment [18] was “inactive” each time. Moreover, the activity change % (negative = inhibition) in [14] was 1.99% (inactive).
